These results are taken from ChEMBL document CHEMBL1961873, “Compounds: GSK PKIS; Assays: Nanosyn kinase panel” (2012).

Assay [1] addresses RAC-alpha serine/threonine-protein kinase (Homo sapiens) (UniProt P31749). Particulars: at 0.1 µM.
Assay [2] shares this target. The conditions noted are these: at 1 µM.
Assay [3] has as its target RAC-beta serine/threonine-protein kinase (Homo sapiens) (UniProt P31751). Particulars: at 0.1 µM.
The target is the same in assay [4]. The conditions noted are these: at 1 µM.
The target of assay [5] is RAC-gamma serine/threonine-protein kinase (Homo sapiens) (UniProt Q9Y243). The conditions noted are these: at 0.1 µM.
RAC-gamma serine/threonine-protein kinase (Homo sapiens), sequence (Q9Y243 whole entry): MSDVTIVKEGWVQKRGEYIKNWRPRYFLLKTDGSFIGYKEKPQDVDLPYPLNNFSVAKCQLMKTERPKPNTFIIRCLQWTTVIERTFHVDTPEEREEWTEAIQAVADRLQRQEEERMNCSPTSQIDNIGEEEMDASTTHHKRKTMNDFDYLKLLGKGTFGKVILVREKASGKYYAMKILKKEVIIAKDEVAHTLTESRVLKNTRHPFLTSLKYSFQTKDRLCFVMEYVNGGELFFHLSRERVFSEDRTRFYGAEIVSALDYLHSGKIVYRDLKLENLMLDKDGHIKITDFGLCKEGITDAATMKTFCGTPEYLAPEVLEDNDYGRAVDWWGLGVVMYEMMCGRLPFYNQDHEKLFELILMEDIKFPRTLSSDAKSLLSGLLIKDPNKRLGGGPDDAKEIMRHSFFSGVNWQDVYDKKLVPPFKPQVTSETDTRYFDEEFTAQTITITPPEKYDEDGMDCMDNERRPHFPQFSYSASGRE
For assay [6] the target is unchanged. The conditions noted are these: at 1 µM.
Assay [7] addresses G protein-coupled receptor kinase 6 (Homo sapiens) (UniProt P43250). Particulars: at 0.1 µM.
Assay [8] has the same target. The conditions noted are these: at 1 µM.
The target of assay [9] is T1, Rhodopsin kinase GRK7 (Homo sapiens) (UniProt Q8WTQ7).
T1 sequence (whole entry): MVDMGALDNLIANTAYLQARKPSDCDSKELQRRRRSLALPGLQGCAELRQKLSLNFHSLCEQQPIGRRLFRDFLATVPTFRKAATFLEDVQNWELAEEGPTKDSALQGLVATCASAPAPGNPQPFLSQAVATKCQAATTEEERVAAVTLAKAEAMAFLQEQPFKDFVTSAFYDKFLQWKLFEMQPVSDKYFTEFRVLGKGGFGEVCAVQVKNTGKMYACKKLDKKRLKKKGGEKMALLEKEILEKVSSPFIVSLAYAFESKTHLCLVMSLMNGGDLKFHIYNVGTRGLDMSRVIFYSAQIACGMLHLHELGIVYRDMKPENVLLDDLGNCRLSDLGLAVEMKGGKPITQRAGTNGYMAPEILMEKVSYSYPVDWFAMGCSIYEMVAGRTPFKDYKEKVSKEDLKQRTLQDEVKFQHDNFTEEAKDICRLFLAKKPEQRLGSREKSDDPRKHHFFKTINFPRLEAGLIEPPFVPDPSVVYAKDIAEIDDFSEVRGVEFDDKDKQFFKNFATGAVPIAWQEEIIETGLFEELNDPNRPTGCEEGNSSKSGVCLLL
The conditions noted are these: at 0.1 µM.

Assay [10] deals with T1, Rhodopsin kinase GRK7 (Homo sapiens). The conditions noted are these: at 1 µM.

One may read the inhibition as the change of the read-out against control, counted positive when it falls.

RAC-beta serine/threonine-protein kinase (Homo sapiens), sequence (P31751 whole entry): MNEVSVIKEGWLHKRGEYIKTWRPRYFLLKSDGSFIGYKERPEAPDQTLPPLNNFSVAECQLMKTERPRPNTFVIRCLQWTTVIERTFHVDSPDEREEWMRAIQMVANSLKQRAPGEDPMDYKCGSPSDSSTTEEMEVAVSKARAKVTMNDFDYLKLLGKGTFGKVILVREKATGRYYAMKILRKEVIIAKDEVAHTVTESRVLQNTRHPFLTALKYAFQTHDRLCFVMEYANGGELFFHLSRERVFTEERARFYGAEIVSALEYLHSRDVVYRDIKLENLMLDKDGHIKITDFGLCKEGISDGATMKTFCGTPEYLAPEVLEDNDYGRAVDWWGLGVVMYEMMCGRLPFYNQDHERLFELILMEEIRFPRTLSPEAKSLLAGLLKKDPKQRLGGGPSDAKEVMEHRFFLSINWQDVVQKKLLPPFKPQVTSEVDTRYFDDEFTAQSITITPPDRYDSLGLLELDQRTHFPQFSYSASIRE
G protein-coupled receptor kinase 6 (Homo sapiens), sequence (P43250 whole entry, looked up): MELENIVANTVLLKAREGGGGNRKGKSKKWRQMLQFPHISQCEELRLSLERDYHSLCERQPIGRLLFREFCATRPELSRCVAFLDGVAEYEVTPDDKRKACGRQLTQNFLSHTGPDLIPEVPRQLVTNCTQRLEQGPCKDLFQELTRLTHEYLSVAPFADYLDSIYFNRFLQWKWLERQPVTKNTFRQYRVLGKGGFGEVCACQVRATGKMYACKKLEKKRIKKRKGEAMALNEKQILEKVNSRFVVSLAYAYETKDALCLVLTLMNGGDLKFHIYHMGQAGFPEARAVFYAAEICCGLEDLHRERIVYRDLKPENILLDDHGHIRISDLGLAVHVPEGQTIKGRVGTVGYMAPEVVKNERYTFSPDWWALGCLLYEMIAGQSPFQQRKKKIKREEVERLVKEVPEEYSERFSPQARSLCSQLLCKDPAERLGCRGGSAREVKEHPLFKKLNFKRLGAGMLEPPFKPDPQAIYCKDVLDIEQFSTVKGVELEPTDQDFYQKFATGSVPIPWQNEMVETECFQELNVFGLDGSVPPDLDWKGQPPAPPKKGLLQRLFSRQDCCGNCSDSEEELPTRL
RAC-alpha serine/threonine-protein kinase (Homo sapiens), sequence (P31749 whole entry): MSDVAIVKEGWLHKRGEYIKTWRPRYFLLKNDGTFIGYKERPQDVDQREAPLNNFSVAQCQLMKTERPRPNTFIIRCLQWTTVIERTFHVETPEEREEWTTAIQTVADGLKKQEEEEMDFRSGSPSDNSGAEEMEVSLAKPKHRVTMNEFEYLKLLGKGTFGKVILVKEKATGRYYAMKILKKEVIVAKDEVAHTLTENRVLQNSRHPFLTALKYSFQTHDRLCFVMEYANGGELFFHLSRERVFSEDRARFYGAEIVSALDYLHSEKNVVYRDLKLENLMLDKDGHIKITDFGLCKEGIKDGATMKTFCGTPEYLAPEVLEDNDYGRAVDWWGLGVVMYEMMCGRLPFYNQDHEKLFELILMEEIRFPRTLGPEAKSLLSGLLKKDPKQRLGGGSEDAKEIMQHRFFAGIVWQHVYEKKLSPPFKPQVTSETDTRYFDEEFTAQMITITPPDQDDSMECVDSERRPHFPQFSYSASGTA

As for `CC(C)c1ccc2c(c1)NC(=O)/C2=N/Nc1ccc(S(N)(=O)=O)cc1`, the inhibition in [1] was -0.05%; in [2] it was -0.49%; in assay [3], -0.37%; in assay [4], 0.73%; in [5], -0.27%; in assay [6], 4.41%. The inhibition in assay [7] was -0.59%; in assay [8] it was -0.78%; in assay [9] it was 2.96%; in assay [10] it was -0.57%.

With `CCOc1nccc2c1nc(-c1nonc1N)n2CC`, the inhibition was found to be 0.82% in assay [1]; 1.86% in assay [2]; 1.97% in [3]; 1.44% in assay [4]; 0.46% in assay [5]; 1.25% in assay [6]. For the same compound, the inhibition stood at 4.85% in [7], 18.1% in assay [8], 3.99% in assay [9] and 8.26% in [10].

Consider `COC(=O)c1ccc2c(c1)C(=Cc1cc(Br)c(O)c(Br)c1)C(=O)N2`, for which the inhibition in assay [1] came to 0.91%; in [2] it was 0.66%; in assay [3] it was 0.67%; in assay [4], 1.05%; in assay [5], 1.09%; in assay [6], 2.88%. For the same compound, the inhibition in assay [7] stood at 7.82%; in [8], 43.5%; in [9], 12.8%; in [10], 28.4%.

Take `Cc1ccc(Nc2ccnc(Nc3cccc(C(N)=O)c3)n2)cc1O`: the inhibition in assay [1] was -3.35%; in [2] it was -2.06%; in [3], -1.66%; in assay [4] it was -2.15%; in assay [5] it was -2.03%; in assay [6], -1.07%. Moreover, the inhibition came to 1.49% in assay [7], 6.26% in assay [8], 1.62% in assay [9] and 0.17% in assay [10].

Regarding `Cc1nc(-c2ccccc2)n2nc(NCCCN3CCOCC3)ncc12`, the inhibition in [1] was determined as 0.61%; in assay [2] it was 0.11%; in assay [3], 0.45%; in [4], 2.03%; in [5], 0.57%; in assay [6], 4.13%. Further, the inhibition in assay [7] came out at 3.41%; in [8] it was 0.49%; in [9] it was 5.84%; in assay [10] it was 2.44%.

As to `Nc1ccc(C#Cc2cncnc2Nc2ccc(OCc3cccc(F)c3)c(Cl)c2)cc1`, the inhibition was found to be 0.15% in assay [1]; 1.42% in assay [2]; 1.06% in assay [3]; 1.24% in assay [4]; 0.3% in [5]; 2.19% in assay [6]. In addition, the inhibition in [7] turned out to be 0.63%; in [8] it was 0.83%; in assay [9] it was 5.58%; in assay [10], 1.26%.

Take `CN(C)C(=O)O[C@@H]1CN[C@@H](C#Cc2cc3ncnc(Nc4ccc(OCc5cccc(F)c5)c(Cl)c4)c3s2)C1`: the inhibition in assay [1] is -0.54%; in assay [2], -0.11%; in [3] it was 0%; in [4], -1.02%; in [5], -0.71%; in [6], 0.16%. The inhibition in assay [7] was 0.14%; in assay [8], -1.42%; in assay [9], -2.8%; in assay [10], 11.4%.

Take `N#Cc1cccc(Nc2nccc(-c3cnn4ncccc34)n2)c1`: the inhibition in assay [1] was 0.4%; in [2], 1.36%; in assay [3], 1.11%; in assay [4], 1.66%; in assay [5], 3.16%; in assay [6] it was 5.1%. In addition, the inhibition in [7] was determined as 2.91%; in assay [8], 8.01%; in [9] it was 6.46%; in [10] it was 21.6%.

In the case of `Cc1ccc2c(c1)/C(=N/Nc1ccc(S(N)(=O)=O)cc1)C(=O)N2`, the inhibition is 0.76% in [1]; -0.7% in assay [2]; 2.19% in assay [3]; -0.04% in assay [4]; -1.25% in [5]; 0.38% in assay [6]. In addition, the inhibition was -0.52% in [7], -1.05% in assay [8], 0.29% in assay [9] and 4.95% in assay [10].

For the compound `Cc1ccc(O)cc1Nc1ccnc2ccc(S(C)(=O)=O)cc12`, the inhibition turned out to be 0.79% in assay [1]; 0.22% in assay [2]; 2.36% in assay [3]; 1.9% in assay [4]; 1.87% in assay [5]; 4.72% in [6]. The inhibition turned out to be 6.06% in assay [7], 7.8% in [8], 3.42% in assay [9] and 9.64% in assay [10].

On to `Cc1ccc2c(-c3ccnc(Nc4cccc(C(F)(F)F)c4)n3)c(-c3ccccc3)nn2n1`, for which the inhibition in assay [1] came to 0.89%; in [2] it was 1.19%; in [3] it was 0.8%; in assay [4], 2.31%; in assay [5] it was 0.73%; in assay [6], 4.19%. Besides, the inhibition was 2.15% in assay [7], 2.48% in assay [8], 10.5% in [9] and 3.2% in [10].

For `Nc1nccc(-c2c(-c3ccc(F)cc3)nn3cc(C(F)(F)F)ccc23)n1`, the inhibition in assay [1] was 0.02%; in assay [2], -0.66%; in [3], -0.52%; in assay [4], 0.01%; in assay [5], 0.2%; in assay [6], -5.93%. The inhibition in [7] is -1.46%; in assay [8], -0.24%; in assay [9], 3.74%; in assay [10] it was 4.14%.

In the case of `COc1cccc(-n2ncc3c(N/N=C/c4ccc(C)cc4)ncnc32)c1`, the inhibition in assay [1] came to 1.26%; in assay [2], 0.76%; in assay [3], 1.76%; in assay [4], 1.75%; in assay [5] it was 0.43%; in [6] it was 1.94%. The inhibition in [7] amounted to 4.73%; in [8], 5.93%; in assay [9] it was 11.7%; in assay [10], 7.9%.

Take `Cc1ccc2c(-c3ccnc(Nc4ccc5c(c4)OCCO5)n3)c(-c3ccc(C(F)(F)F)cc3)nn2n1`: the inhibition is 1.37% in assay [1]; 1.23% in [2]; 1.5% in [3]; 1.65% in assay [4]; 1.43% in assay [5]; -4.48% in assay [6]. Moreover, the inhibition in assay [7] was determined as 0.55%; in assay [8] it was 2.19%; in [9] it was 5.75%; in assay [10], 2.78%.

On to `CN1CCN(C(=O)c2ccc(NC(=O)Nc3ccc(N(C)c4ccnc(Nc5ccc(CS(C)(=O)=O)cc5)n4)cc3)cc2)CC1`, for which the inhibition is 0.3% in [1]; -0.86% in [2]; -0.33% in assay [3]; 1.06% in assay [4]; 0.49% in assay [5]; 1.64% in assay [6]. Besides, the inhibition in assay [7] was determined as 2.2%; in assay [8], 1.86%; in assay [9] it was 4.4%; in assay [10] it was 0.44%.

For `Cc1cc(O)cc(C)c1/C=C/c1cncc(C(=O)N(C)C)c1`, the inhibition is 0.52% in [1]; 0.6% in assay [2]; 2.14% in assay [3]; 0.78% in assay [4]; 1.44% in assay [5]; 1.3% in [6]. Moreover, the inhibition in assay [7] was 3.76%; in [8], 0.05%; in assay [9], 0%; in assay [10], -6.95%.

Turning to `NS(=O)(=O)c1cccc(-c2cc3ccncc3cc2OCc2ccccc2)c1`, the inhibition in assay [1] was determined as 1.37%; in assay [2], 0.84%; in assay [3], 1.79%; in assay [4], 2.65%; in assay [5], 2.96%; in assay [6], 0.32%. Further, the inhibition in assay [7] turned out to be 0.24%; in [8] it was 2.95%; in assay [9], 2.9%; in assay [10], 4.85%.

On to `COc1cc(/C=N/Nc2ncnc3c2cnn3C(C)C)ccc1O`, for which the inhibition is -0.05% in assay [1]; -2.56% in assay [2]; 0.47% in [3]; -1.58% in assay [4]; 0.98% in [5]; -1.46% in [6]. The inhibition in assay [7] amounted to 4.24%; in [8], 77.6%; in [9] it was 1.66%; in assay [10], 7.37%.

`COc1cc2ncnc(Nc3ccc(C)c(O)c3)c2cc1OC`: the inhibition in assay [1] was determined as 0.49%; in [2], 0.96%; in assay [3], 1.99%; in assay [4] it was 1.77%; in assay [5], 1.98%; in assay [6], 1.76%. For the same compound, the inhibition amounted to 6% in [7], 5.91% in assay [8], 4.99% in assay [9] and 7.5% in assay [10].

Consider `CC(C)c1ccc(Nc2nccc(-c3cnn4ncccc34)n2)cc1`, for which the inhibition in assay [1] stood at 0.38%; in assay [2], 0.64%; in [3] it was 1.28%; in [4] it was 1.13%; in assay [5] it was 1.09%; in assay [6], 1.51%. The inhibition in assay [7] came to 4.74%; in [8] it was 3.14%; in [9], 2.17%; in [10], 3.19%.
